# Over roughly 33,000 sequences, “E-score (-0.5 to 0.5)” has its median near -0.035; the highest 2% begin near 0.35. Shown is part of a subset that was picked to be rich in the highest values.
# Target: T1, Pdr3 (UniProt P33200)
# T1 sequence: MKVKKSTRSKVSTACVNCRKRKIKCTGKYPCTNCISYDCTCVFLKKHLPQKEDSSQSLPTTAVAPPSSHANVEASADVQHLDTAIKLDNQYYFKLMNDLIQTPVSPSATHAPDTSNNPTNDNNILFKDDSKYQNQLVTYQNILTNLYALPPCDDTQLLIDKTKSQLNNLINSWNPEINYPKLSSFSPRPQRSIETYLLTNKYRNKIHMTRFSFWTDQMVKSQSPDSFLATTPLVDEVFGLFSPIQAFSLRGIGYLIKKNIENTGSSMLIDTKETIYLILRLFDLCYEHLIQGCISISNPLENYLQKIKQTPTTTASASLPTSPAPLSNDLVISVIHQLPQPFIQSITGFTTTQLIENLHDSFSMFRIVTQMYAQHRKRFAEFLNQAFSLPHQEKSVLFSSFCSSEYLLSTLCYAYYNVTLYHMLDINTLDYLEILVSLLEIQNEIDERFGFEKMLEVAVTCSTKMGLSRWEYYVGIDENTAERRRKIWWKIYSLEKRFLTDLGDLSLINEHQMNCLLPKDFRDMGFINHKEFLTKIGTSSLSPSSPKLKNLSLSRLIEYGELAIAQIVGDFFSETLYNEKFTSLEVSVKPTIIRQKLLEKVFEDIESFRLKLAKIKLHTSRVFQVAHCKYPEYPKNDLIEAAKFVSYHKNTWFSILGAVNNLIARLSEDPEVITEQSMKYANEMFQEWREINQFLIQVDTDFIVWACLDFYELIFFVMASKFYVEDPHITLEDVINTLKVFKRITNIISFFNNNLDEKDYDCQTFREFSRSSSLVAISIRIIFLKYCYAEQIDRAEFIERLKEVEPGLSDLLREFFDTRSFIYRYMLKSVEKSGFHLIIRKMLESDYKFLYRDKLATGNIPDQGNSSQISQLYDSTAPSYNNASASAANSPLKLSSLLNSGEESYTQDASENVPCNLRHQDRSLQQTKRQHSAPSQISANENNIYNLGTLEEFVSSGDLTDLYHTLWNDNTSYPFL
# Assay: PBM E-score (8-mer binding enrichment) (E-score (-0.5 to 0.5)); higher = stronger / more preferred TF binding
# Conditions: protein concentration: 200 nM; construct: GST-full length
# Experimental: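 Universal 'all 10-mer' protein binding microarrays (Agilent AMADID 015681) probed with GST-tagged S. cerevisiae TFs (full-length or DBD) made by in vitro transcription/translation (PURExpress), about 100-200 nM. Bound TF was detected with fluorescent anti-GST. Each ungapped 8-mer (which stands for itself and its reverse complement) is scored by the PBM enrichment score (E-score), a modified Wilcoxon-Mann-Whitney statistic from -0.5 to +0.5, computed with the Universal PBM Analysis Suite. Scale: above 0.35 generally sequence-specific binding.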
row,Sequence,PBM E-score
1,TGGATCCA,0.096
2,TCTCCGAA,0.257
3,CCACATTC,0.0586
4,AGGAATTA,-0.091
5,GTATGGAC,0.0423
6,AGAGCGAC,-0.135
7,GACCGGGA,0.304
8,AGTGGTTG,-0.00222
9,CGCCGGGC,0.308
10,ACCGCGAT,0.177
11,GGGGGAGA,-0.00585
12,CCCGGAGC,0.39
13,CAGTTCCG,0.473
14,CCGAGAAG,0.183
15,AGGGAAAC,-0.104
16,TAAGGGTA,-0.262
17,GGCCGAAA,0.199
18,ATGCGAAG,-0.0662
19,CGCGGGCC,0.379
20,AACGGATT,0.334
21,CAGATCCC,0.0667
22,AGGGTCAA,-0.0253
23,GCAGGATA,-0.0657
24,AGATCGGG,0.0992
25,AATCTTGT,0.126

row,Sequence,PBM E-score
1,CGGTCCGA,0.378
2,AATCAACT,0.0921
3,CGTTCCTA,-0.0878
4,AACCGCGA,0.277
5,ATTTCCCG,0.369
6,AACGCGGT,0.1
7,CGGATCAC,0.391
8,CGAAATAG,0.0496
9,CCTAGTCG,-0.23
10,ATCCCAAA,0.0137
11,ACTCCGGG,0.369
12,AGGATTCC,0.223
13,CCGTCGGC,0.285
14,GAAGGAAC,0.0934
15,CCCGCGGC,0.488
16,GATCTTAC,-0.113
17,CCGGGGGA,0.311
18,CTGGGAGC,-0.192
19,GTTTCCCA,0.0393
20,CGTCGGAG,0.178
21,CCGATCTA,0.0827
22,AGCCCCGG,0.303
23,CCCGGCGG,0.382
24,CGCGCGCG,0.372
25,CGAAGAAC,0.119

row,Sequence,PBM E-score
1,ACCGCGGC,0.399
2,AACCCGCC,0.165
3,CCCGGACA,0.362
4,ATTCCCCG,0.28
5,ATTCCGTC,0.42
6,AAGCATCT,-0.243
7,GCGCCCAC,-0.0118
8,GATGAAAC,0.0428
9,CATTCCAA,-0.102
10,GCCGTCGA,0.104
11,AAAAATGG,0.0817
12,CCGGGGCG,0.374
13,CCAACTGC,0.0661
14,CCGGAGCC,0.403
15,GAAAAGGA,0.0166
16,CCGTACGA,0.00505
17,TACGGACA,0.225
18,ACCATACG,-0.0138
19,AGCTGGAG,-0.163
20,CGCGGGTA,0.363
21,CGGCCGGA,0.396
22,CCCGCGAC,0.175
23,ACGATCAG,-0.108
24,AAAGAGGA,-0.131
25,CCGGACGC,0.33

row,Sequence,PBM E-score
1,AGATCCCG,0.4
2,ACCTAAAG,-0.12
3,CGAGCGCG,0.273
4,CTGAAGCA,-0.199
5,CAGGTGGC,-0.197
6,CTAACGGA,0.389
7,ACAACGGA,0.375
8,GCTTCCGA,0.405
9,ATACCGGA,0.303
10,ACAGGGTA,-0.12
11,CGTGGAAA,0.243
12,GACCCCGA,0.109
13,AGTTGGTA,-0.111
14,AATCCGGT,0.294
15,CCCCGAAG,0.144
16,ATGTACCG,-0.0139
17,CAATCCCC,0.0676
18,ATCATTGA,-0.0198
19,ACAAAGTA,-0.0427
20,CAGCGGAG,0.274
21,ATCCCGCG,0.465
22,ACCTTCCT,-0.244
23,CCTTCCTA,-0.401
24,GGAAGACC,0.202
25,GACGGAAA,0.43

row,Sequence,PBM E-score
1,CTCGCGAG,0.192
2,CGGAAGTA,0.393
3,ATCCGTGA,0.306
4,AAGGATCA,-0.14
5,GATCGGAC,0.362
6,AGCGGCGC,0.137
7,AATTCCAT,0.156
8,AGGAACTA,0.0717
9,CGGCGGCA,0.226
10,AAGCCGGA,0.392
11,CTGCCCCA,-0.045
12,AAAGGCAA,-0.0369
13,TATTCCGA,0.407
14,CGGAACAC,0.483
15,AAGCGGTC,0.00531
16,ACGACGGA,0.328
17,AATCCGCT,0.16
18,AGGGATTA,-0.132
19,ATCTTCCA,-0.196
20,AGTCCGCC,0.324
21,AAGATAGA,-0.184
22,AGCGGAAT,0.392
23,CCTGAAGA,-0.0192
24,GTCAGATA,-0.0744
25,CACCGCGA,0.032

row,Sequence,PBM E-score
1,ACCGGGGC,0.224
2,GAGCCGGC,0.324
3,CGCCGGTA,0.13
4,CATCCGTA,0.282
5,ATACAGCG,-0.116
6,ATCAGCGA,-0.0101
7,TACGGATA,0.224
8,ACAGTGGT,-0.156
9,GCCAGTAC,-0.0709
10,AGAGGCCG,-0.105
11,CTGCGGCA,0.0359
12,TGTCGCAA,-0.0293
13,AACCCGCA,0.18
14,CGGCCGAC,0.315
15,ATGTTCCC,0.153
16,CGAACCGA,0.15
17,ACATGAGG,-0.0733
18,AAGTTCCT,0.0364
19,CATGCCGC,0.345
20,CCGCCGTC,0.168
21,ACAACCGC,0.202
22,CTACGGAC,0.0596
23,CACCCCGG,0.236
24,CTCGGCAG,0.219
25,AAACGGGA,0.352

row,Sequence,PBM E-score
1,CGCAGAAG,-0.09
2,CGATAGCG,0.0636
3,GAATGGGC,0.186
4,ACGCTTCG,0.00401
5,AACGGGAC,0.217
6,ATCTTCGA,-0.115
7,GACAAGTA,0.00093
8,AATCGGAT,0.317
9,GGCGGGAA,0.198
10,ATTATCCC,0.185
11,CTGGAATC,0.02
12,GCCGGATA,0.368
13,ACGGATCC,0.445
14,TCAACGCA,-0.0152
15,CAGGGATA,-0.193
16,TCGTTCAA,-0.125
17,TGAGTCCA,-0.18
18,AGATCCCC,0.015
19,AAGTGAGG,-0.173
20,CCGCCGGA,0.415
21,ATTCCTGG,0.0168
22,AGCGGCGA,0.197

# — the supplement of paper PMC3334620
